PAFAH1B3 inh: PAFAH1B3 (human) inhibition | Q15102 | recombinant PAFAH1B3, FP-rhodamine probe, fluorescence polarization | inhibition, % at 3.39 µM | 340,000 compounds, 0.28% hits | AID 492972;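 active = inhibition above the screen-wide average of all tested compounds plus 3 SD, cut at about 25% in these data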;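 also: 0% = enzyme with DMSO only and 100% = wells lacking PAFAH1B3 protein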
Target sequence (Q15102 whole entry, looked up): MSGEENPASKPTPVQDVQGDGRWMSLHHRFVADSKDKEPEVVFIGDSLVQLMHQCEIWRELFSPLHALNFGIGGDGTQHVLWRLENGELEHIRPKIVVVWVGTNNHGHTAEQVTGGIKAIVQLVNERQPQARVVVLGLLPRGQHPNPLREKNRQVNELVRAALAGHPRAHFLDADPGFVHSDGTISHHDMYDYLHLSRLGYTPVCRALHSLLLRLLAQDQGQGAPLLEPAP
PAFAH1B2 FP inh: blocks human PAF acetylhydrolase 1b catalytic subunit 2. recombinant PAFAH1B2, FP-rhodamine activity probe, fluorescence polarization. inhibition, % at 3.39 µM. 340,000 compounds, 1.2% hits;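 active = inhibition above the mean of all tested compounds plus 3 SD, cut at about 24% in these data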;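 also: 0% = enzyme with DMSO and 100% = wells lacking PAFAH1B2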
Target sequence (P68402 whole entry, looked up): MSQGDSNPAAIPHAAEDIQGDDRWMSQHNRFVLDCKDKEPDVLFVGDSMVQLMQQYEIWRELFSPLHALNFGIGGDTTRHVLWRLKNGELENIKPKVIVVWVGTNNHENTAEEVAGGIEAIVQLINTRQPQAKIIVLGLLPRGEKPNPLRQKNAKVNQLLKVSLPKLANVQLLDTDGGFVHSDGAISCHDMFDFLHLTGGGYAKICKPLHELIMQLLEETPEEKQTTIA
Rin1-Abl PPI inh: blocks binding of human Rin1 to Abl; TR-FRET Rin1/Abl binding, biochemical; inhibition, % at 7.35 µM; 360,000 compounds, 0.4% hits; in the data active = inhibition above about 5%, passing the limit was not always enough
pPAFAH inh: pPAFAH (human) enzyme inhibition | Q13093 | recombinant pPAFAH, FP-rhodamine probe fluorescence polarization | inhibition, % at 3.39 µM | 330,000 compounds, 1.5% hits | AID 463082;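 active = inhibition above the mean inhibition across the screen plus 3 SD, cut at about 25% in these data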;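 also: inhibitors block binding of the rhodamine activity-based probe so polarization drops; 0% = enzyme with DMSO and 100% = wells lacking pPAFAH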
E coli Lon inh: inhibits E. coli Lon protease; purified E. coli Lon protease, fluorescence polarization; inhibition, % at 7.94 µM; 360,000 compounds, 0.42% hits; AID 602123; in the data active = inhibition above about 13%, passing the limit was not always enough;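 also: 0% = enzyme with probe and DMSO and 100% = no enzyme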
PAFAH2 inh: inhibitors of human PAFAH2 | AID 492956 | recombinant PAFAH2, FP-rhodamine activity probe, fluorescence polarization | 340,000 compounds, 0.99% hits | inhibition, % at 3.39 µM;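 active = inhibition above the mean over all tested compounds plus 3 SD, cut at about 30% in these data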;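 also: inhibitors block probe labeling of enzyme so polarization drops; 0% = enzyme with DMSO and 100% = wells lacking PAFAH2 protein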
PAFAH1B3 conf FP: PAFAH1B3 (human) inhibition, confirmed. shares compounds with PAFAH1B3 inh. recombinant PAFAH1B3, FP-Rh activity-based probe, fluorescence polarization. inhibition, % at 3.39 µM. 390 compounds, 30% hits. AID 493032;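 active = average inhibition over triplicate runs above the hit cutoff set in the earlier primary screen, cut at about 25% in these data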;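 also: 0% = enzyme with DMSO and 100% = wells lacking PAFAH1B3 protein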
The depositor's hits bear a star; . = no result shown. Rows were chosen to be rich in hits. Some 3.1% of all compounds tested hit in one or more screens of this group.

SMILES	PAFAH1B3 inh	PAFAH1B2 FP inh	Rin1-Abl PPI inh	pPAFAH inh	E coli Lon inh	PAFAH2 inh	PAFAH1B3 conf FP
Cc1ccc(S(=O)(=O)/N=C2\C(=O)c3ccccc3C([O-])=C2n2cc[n+](CCC(C)C)c2)cc1	25.6*	6.7	-8.1	9.6	4.7	5.2	22.2
CC1CCCC(C)N1C(=O)COC(=O)CSc1ccc(C(N)=O)cc1[N+](=O)[O-] (configuration not stated)	7.6	9.5	2.6	-1.6	-10.6	2.6	.
COc1ccc(OC)c(NC(=O)Nc2nc(C(C)N)cs2)c1 (configuration not stated)	.	.	1.3	.	13.5	.	.
C[C@@H]1CN([C@@H](C)CO)C(=O)Cc2cc(NS(=O)(=O)c3cn(C)cn3)ccc2O[C@@H]1CN(C)C(=O)Nc1ccccc1	26.2*	3.5	2.5	6.0	2.2	-4.2	10.4
O=C1N/C(=C\c2ccc(O)cc2)C(=O)c2ccccc21	33.4*	9.5	7.1	2.6	-29.6	2.7	24.9
O=Cc1ccc(O)c2ncccc12	29.3*	10.4	3.9	.	-1.8	10.2	25.0
Nc1cc2c(cc1Cl)-c1ccc(Cl)cc1C2=O	0.3	-0.6	-0.6	.	-1.0	1.4	.
CC(=O)c1ccccc1NC(=O)COC(=O)c1cc[n+]([O-])cc1	14.7	-3.6	3.6	0.8	-9.7	-0.9	.
O=C1C(Nc2ccccc2)=C(NS(=O)(=O)c2ccccc2)C(=O)c2ccccc21	7.7	20.3	-9.6	10.1	-9.8	7.0	.
FC(F)(F)C1=Nc2cccc3cccc(c23)N1	35.3*	18.8	0.8	.	-10.8	-2.0	40.2*
COc1ccc(NC(=O)COC(=O)CN2C(=O)C3CCCCC3C2=O)cc1 (configuration not stated)	.	.	-3.3	.	-10.9	.	.
Cc1cc(C)cc(N(C(=O)CNC(=O)c2ccco2)C(C(=O)NC2CCCCC2)c2ccncc2)c1 (configuration not stated)	5.8	1.7	3.0	1.6	-2.8	6.2	.
Cc1cccc(NC(=O)NNC(=O)c2ccc3ccccc3c2O)c1	42.5*	18.2	1.5	.	-6.4	-5.8	81.7*
CCCc1ccc2oc(C(=O)NCCc3nc(C(=O)OCC)cs3)c(C)c2c1	-3.3	6.3	-0.3	.	-8.2	2.9	.
Cc1cc(C)c(C(=O)COC(=O)C2CC3CCCC(C2)C3=O)c(C)c1 (configuration not stated)	4.0	-4.6	-1.2	-2.7	-11.5	2.8	.
CCCS(=O)(=O)NC(=O)C1(C)CCN(C(=O)c2cc(C)oc2C)C1 (configuration not stated)	.	.	2.4	.	-7.2	.	.
Nc1nc(NCc2ccco2)nn1-c1ccccc1	26.5*	7.2	-2.4	3.4	7.3	5.4	7.5
Cc1nc(SCC(=O)Nc2c(C)n(C)n(-c3ccccc3)c2=O)nc(C)c1C	3.0	-0.2	0.4	3.4	-0.3	1.6	.
CC(C)c1nn2c(=O)cc(COc3cccc(NC(=O)c4ccco4)c3)nc2s1	6.6	4.2	2.2	-4.8	-4.5	-27.5	.
O=C1C(Cl)=C(N2CCC(C(=O)O)CC2)C(=O)c2ccccc21	41.3*	22.5	-3.8	12.8	5.9	20.8	32.1*
C[C@H]1CC[C@]2(O[C@@H](CCO)C[C@H](O)[C@H]2O)O1	1.4	0.4	3.2	2.6	9.4	-13.2	.
CCC1(c2ccccc2)NC(=O)N(CC(=O)NNC(=O)COc2ccc(Cl)cc2C)C1=O (configuration not stated)	-0.2	7.8	1.1	5.8	-13.1	7.2	.
CC1(C)CCCC2(C)C1CCC1(C)OC(=O)CCC12 (configuration not stated)	.	.	1.2	.	-5.0	.	.
CC(=O)c1c(C)oc2c1C(=O)c1ccccc1C2=O	27.6*	6.9	-3.7	0.4	-3.9	3.6	20.9
CC(=O)N(Cc1ccc(F)cc1)C1=C(NCc2ccccc2)C(=O)c2ccccc2C1=O	42.2*	11.2	-9.0	.	0.3	8.3	24.7
O=C(O)c1ccc(NC2=C(n3nnc4ccccc43)C(=O)c3ccccc3C2=O)cc1	28.5*	10.1	-9.7	0.6	3.8	7.4	25.9*
O=C(NNC(=O)c1ccc2ccccc2c1O)NC1CCCCC1	30.1*	11.1	-4.5	.	-4.7	2.6	24.8
CC(=C1C(=O)c2ccccc2C1=O)N1CCc2ccccc2C1	27.0*	1.9	-3.7	1.6	-2.9	4.3	9.3
O=c1[nH]c(Nc2ccccc2Cl)cc2ccccc12	14.6	5.9	5.1	8.9	-82.4	7.6	.
C[C@H](CO)N1C[C@H](C)[C@H](CN(C)S(=O)(=O)c2cccs2)Oc2ccc(NC(=O)Nc3ccc4c(c3)OCO4)cc2CC1=O	27.7*	17.8	-1.1	10.7	-1.9	17.5	11.6

Bioassay records as filed in PubChem.
